In all, about 59,000 sequences were measured (the read-out: median about -0.00055, lowest 2% from about -2 on). The sample as a whole holds a higher share of the lowest values than the screen did.

The assay is described as follows: Identification of proteins required for the processing of the EWS-FLI1 nascent transcript.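 Note: robust z of luciferase light less the median z of siRNAs with the same seed.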 To be noted: TC32 Ewing sarcoma NR0B1-luc vs CMV-luc (EWS-FLI1 target promoter against control promoter), 48 h; screened at 20 nM (by protocol). The method in brief: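 Three siRNAs per gene, each in a separate well at 20 nM, were transfected into TC32 cells bearing either reporter construct. Luminescence was measured two days on, and per-gene comparison relied on seed-corrected Z values.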
For the sequence UCAGAGCACAGAUCGGGAC against DUSP2, the seed-corrected z-score worked out at 0.227.

For AGCUGGAUCAUUUCUACAG against PKDCC, the seed-corrected z-score is -2.45.

The sequence UUUGACGAAAUGGGAAUCC against OMD registered a seed-corrected z-score of -0.258.

In turn, UUGAUUCUCGGGUCUUUGG against FAM71F2 registered a seed-corrected z-score of -12.6.

Take UUGUGAACUGAUUACACUG against CCDC66: the seed-corrected z-score is 0.423.

For the sequence AUCUUUCGAACUACAAUUG against PSME4, the seed-corrected z-score is 1.14.

As to UGUCCAUCCGUCAUGAUGC against ANKRD60, the seed-corrected z-score is 0.777.

For UAACAGCGAAUUCCAAGGC against ZBTB12, the seed-corrected z-score is -2.07.

Turning to UCCAUGAGCGCAAUCAUGC against CAPN3, the seed-corrected z-score was 0.116.

As to UCUCGAUUGAGGGUGGUUG against FLRT3, the seed-corrected z-score was 0.383.

UUCUUUAUCCUUAGUCCUC against NFATC2IP: the seed-corrected z-score is -3.11.

On to UCCGUUUCCACAUGGUCGC against TEKT4, for which the seed-corrected z-score amounted to 0.747.

For the sequence UUCCAGUUGAGUGGUGUCC against SLA2, the seed-corrected z-score was -2.67.

UUAGUAGUGACAUUUCGGG against MRE11A had a seed-corrected z-score of -0.0144.

In turn, UCUAUUACUUUCACAAUGC against KDM6A came in with a seed-corrected z-score of -0.344.

The sequence UCUUUUAACGACCUCCUGC against SLC35D3 gave a seed-corrected z-score of 0.495.

UUGGUUGUCAGAGUAGGUG against HSPA1L: the seed-corrected z-score is -2.39.

In turn, UCAUUGGAUUCCAAAAUCC against ADAM18 showed a seed-corrected z-score of 0.186.

The sequence UGUACUGUCAGACUAAUGC against MRGPRX3 gave a seed-corrected z-score of -0.749.

Take UCUCCAUAAACAUACAGGC against LACE1: the seed-corrected z-score is 1.68.

UCCGGUUUAUAUUUGGUGC against EPSTI1 gave a seed-corrected z-score of -0.285.

In turn, UUUCGUAUUCUGAGGACCG against DLGAP5 returned a seed-corrected z-score of 0.243.

Sequence UCUGGAUGGAGGUUUGUUC against SLC38A10 had a seed-corrected z-score of 1.34.

UCUUAUGUAAUUGUUCCUC against KANSL1 gave a seed-corrected z-score of 0.324.

In turn, AACGAAGCAAGCAUGGUCC against LARP6 gave a seed-corrected z-score of -0.832.

AUUGUAACCAGUCACGUAC against FLRT3: the seed-corrected z-score was 0.235.

UUGUGGUAGAUCUGGACGC against VASP gave a seed-corrected z-score of -2.15.

The sequence UAGACAACAUCAGUGAUCC against RPS8P4 came in with a seed-corrected z-score of 0.47.

UAUACGUAAUGAAAGUUUC against SNX7 showed a seed-corrected z-score of 0.211.

In the case of UUCCGCAGCAAUGAUAGGC against TMEM132D, the seed-corrected z-score was -0.636.

Regarding UUGUCAAACAGGACUGAGU against AZIN2, the seed-corrected z-score is -0.00443.

AAUUGUCGUAGUCAGUAUC against PAEP: the seed-corrected z-score is -0.99.

On to UCUGUCUUCCCAUAGGAUG against LOC440040, for which the seed-corrected z-score was -2.05.

With UUCUGGUUCACCGUCUUCC against SLC13A2, the seed-corrected z-score was -1.96.

AAGGGAUAAGGGAUCAUCC against ST7 gave a seed-corrected z-score of -0.0379.

Sequence UUUCAUCCUAGAAACUCCC against SLC45A3 registered a seed-corrected z-score of 0.412.

In turn, UACUGUCCCAAUGGUCAGC against EZH2 came in with a seed-corrected z-score of -2.1.

The sequence UCAGAAAUGACCUUGUUGC against LOC729187 gave a seed-corrected z-score of 1.39.

In the case of UCAGUUUACCUGAGAAGCC against C22orf39, the seed-corrected z-score is -0.529.

Consider UCACGAACUGGACUUUACC against GRM7, for which the seed-corrected z-score amounted to -0.806.

Take UAGGUUUUCUUCGUUGUCC against MIR503HG: the seed-corrected z-score is 0.872.

Sequence UUUGAGGAAAGGAACUGCC against FAM228A showed a seed-corrected z-score of 0.28.

Sequence UAUAUUAGCGGUAACGGUG against RPL15P3 displayed a seed-corrected z-score of -2.66.

AGACCUUAUACAGAGCUGC against CAPG: the seed-corrected z-score turned out to be 0.432.

UAUGGGAGUGUCAAUAAUC against PDHB had a seed-corrected z-score of -0.681.

As to UGAACCUCUAGACUCAUAG against ZDBF2, the seed-corrected z-score was determined as -0.0347.

Regarding AGCUUGAUCAUUCUAGUGC against FLJ36777, the seed-corrected z-score is 0.325.

AUAUUAAGCAGACAACUCC against DIRC2: the seed-corrected z-score stood at 0.227.

On to UAAAGAUGCAGAUAAUAAC against NMUR1, for which the seed-corrected z-score was 0.231.

UGUGAAAGAGGCGAAAUGC against ELAC1 came in with a seed-corrected z-score of 0.216.

UUAGUUGCUGACUUUCUCC against TRAPPC9 displayed a seed-corrected z-score of -2.06.

On to UUUUCGGUAACUCUGCGUG against SPEN, for which the seed-corrected z-score was -0.638.

In turn, UGUCCAUGAAAUUUCUCUG against ARL2BP yielded a seed-corrected z-score of 1.12.

Sequence UUCUUUACAUGCUGCAUUC against GALNT11 gave a seed-corrected z-score of 0.394.

The sequence UCAUGGUCCGAAGCUGGUG against LHX2 came in with a seed-corrected z-score of -2.03.

With AAUUCUUCAAAACUAACUU against S100G, the seed-corrected z-score stood at 0.467.

In turn, UAUGCUAAGGUAGCAGUUG against RNF133 registered a seed-corrected z-score of 0.16.

For the sequence AAGGAAAUUAGGAUAAUAG against FAM217B, the seed-corrected z-score came out at 0.732.

For the sequence UUCGAUAGUCUGUUUCUGC against SLK, the seed-corrected z-score is -2.56.

UUUUUCGACAGGAAAGUGU against C5orf60: the seed-corrected z-score was 0.245.

On to UGCGUGUCUUCUUUAACCU against FAM174B, for which the seed-corrected z-score worked out at -0.0387.

The sequence AGUACUACAAACCAAAUCC against FAM35A gave a seed-corrected z-score of -0.242.

Take UACAUAGAAGGUGUUGGGC against CD81: the seed-corrected z-score is 0.0377.

Take UCCAGUGCAAUGACUCUUG against ZNF114: the seed-corrected z-score is -2.45.

In turn, UUUGGUUUGGAAAAGGUAC against KMT5A had a seed-corrected z-score of 0.072.

Consider AGAAGAUGAAUCACAGAGC against BAGE4, for which the seed-corrected z-score is -0.377.

On to AAGCCUCACAGUACUGCGC against NSMCE3, for which the seed-corrected z-score was -2.76.

In the case of UAGUGGAUAUAUCUCGGCC against YLPM1, the seed-corrected z-score was 0.196.

On to UGUCUCUCAGGCAACAGGC against PROP1, for which the seed-corrected z-score was -0.922.

Sequence UAUGUUUCUCGUCUCAACA against DNM1P49 yielded a seed-corrected z-score of -0.258.

Consider AUAUCUUCGAAAGUAAAUC against RPF2P1, for which the seed-corrected z-score was 1.14.

ACAGGGACAAUGUAGGAAG against PRSS47: the seed-corrected z-score was -2.17.

In the case of UUCUUUAACUUUAUGCUCC against RAI2, the seed-corrected z-score was 0.273.

UUUGGAUGUACGUGUAUAC against DYRK4 yielded a seed-corrected z-score of 0.282.

UUAAUCUUCAUCGUAAUAG against ZPLD1 showed a seed-corrected z-score of -0.649.

Sequence AGAUUUAUAAUAAUCCCAC against C11orf72 came in with a seed-corrected z-score of 0.747.

Take UAGCAGAUGAGAGACUAUG against MRPS24: the seed-corrected z-score is -0.269.

AUACAUGCAGCUGUGGUUG against GABRB1: the seed-corrected z-score is -1.3.

In turn, UUGGAAAGCAGUGUCUCUG against KRTAP8-1 returned a seed-corrected z-score of -0.147.

With UUCGGUUCAAGUUUAGCAG against TM9SF2, the seed-corrected z-score was -0.205.

Regarding UCUUGUGGAUGUAAUAUGC against SIMC1, the seed-corrected z-score is -0.283.

Sequence UUCGUAAUAAAGGAUCCAG against NF1 showed a seed-corrected z-score of 0.124.

Sequence UUCCAGUUAAACUGUAGCC against LOC643770 showed a seed-corrected z-score of -2.78.

As to UAAACAGUGAUUGCACCAC against ZNF497, the seed-corrected z-score is -1.22.

The values above are taken from PubChem BioAssay AID1159506 (National Center for Advancing Translational Sciences (NCATS), 2015).
